T1: UNK ZnF1-3 (human, UniProt Q9C0B0 31-174)
T1 sequence: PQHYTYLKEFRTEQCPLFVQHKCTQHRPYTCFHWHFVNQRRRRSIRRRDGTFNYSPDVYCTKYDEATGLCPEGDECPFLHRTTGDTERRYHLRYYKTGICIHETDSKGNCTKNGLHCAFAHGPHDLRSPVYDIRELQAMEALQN

B1: chr8:117878989:117878990:-_ENSG00000164754_ENST00000297338|hu_hu|hu_hu_hu_mus_True|68_98 (ssRNA)
RNA: GGGAGUUCUACAGUCCGACGAUCCCAGAGGCCCUCGUUUACUGAGAACAAAAUGUGCGUAGAACAUUGUUCUGGCUUGCUAUGAAAUAAGAAGAAACCUGGAUCUCGGCGGGGAGCCGGGAGGGGUGGGUGGCCCGGGGAGGGCAACAGAGGAUUGAGCAUCA
B2: chr10:79719409:79719410:+_ENSMUSG00000020153_ENSMUST00000020361|mus_mus|FALSE|FALSE (ssRNA)
RNA: GGGAGUUCUACAGUCCGACGAUCCCAGAUCUUCAGCUUCUGUUCACGCUUGAUCUUCCGUUGCAGCUGCAAGAUGCCAUAAAGGAGUGCUUCGGCCGUGGGCGGGCAGCCUGGCACAUAGAUGUCCACUGGCACAAUGCGGUCCAACAGAGGAUUGAGCAUCA
B3: chr7:149068622:149068623:-_ENSMUSG00000025139_ENSMUST00000001950|mus_hu|mus_mus_mus_hu_False|38_48 (ssRNA)
RNA: GGGAGUUCUACAGUCCGACGAUCGUGAGGCCUCUGAGUGUGGCUUGUGGUCUGUCCUGGGUUAGAGUUGUUAAUAUCACGGAACAUACCACUUAAGGAGGUUCUGCCCCGCCUGACACCUUCAUUCCCAAUGGAGAAGAAAUCCAACAGAGGAUUGAGCAUCA
B4: chr7:54823571:54823572:-_ENSG00000132432_ENST00000352861|hu_mus|hu_hu_hu_mus_False|48_88 (ssRNA)
RNA: GGGAGUUCUACAGUCCGACGAUCUCCCAUGAUAGCAAAUCCUAUAGCUGUUGCCAUGGCAAUCUUCUGGAAUUCUUUUCUGUCGGGUUUAGUGCAUCUUUUAACCAGCCGAAUUGAGUCCUUUACAAACUGCCGGCUGGGCUCCAACAGAGGAUUGAGCAUCA
B5: 55316162_55316282_4585_3pUTR_ENSMUSG00000018583_ENSMUST00000018727|mouse|control|control (ssRNA)
RNA: GGGAGUUCUACAGUCCGACGAUCUGACAACAGGGACUCCUGCCUAAGAGUAUCUUGCUGCUCUUCCAGGACAUAAGUUCGAUUCCCAGCACCUGUGUAGGAGGGCUCACUCACCUGUAACUCCAGCUCCAAGGGGCCACAGGCCAACAGAGGAUUGAGCAUCA
B6: chr17:56739783:56739784:+_ENSMUSG00000071054_ENSMUST00000095224|mus_mus|FALSE|FALSE (ssRNA)
RNA: GGGAGUUCUACAGUCCGACGAUCAUAUCUGCUAAACAGGUUCUUCAGAUCCGUGGCUCUGGUUGUAGACGAAAGGCCACUAACCCAGAAAUUCCUACCACAGCUGCUGCGACCCUUCUCUUCUCGGGAAAGCCUUUUUGUAUCCAACAGAGGAUUGAGCAUCA
B7: chr1:163112212:163112213:-_ENSG00000143248_ENST00000313961|hu_hu|FALSE|FALSE (ssRNA)
RNA: GGGAGUUCUACAGUCCGACGAUCUUUAUUUAUCCAGAAGCAUGAGUCACAUAGUACAUAAAGUAUUGAAUACAAAAUUCUAAAGAUAAACACAAUUUUUCUUGAAUUUAAAAUAUAUGGGAUAAAUGCUUACAAAUGGAUUUACAACAGAGGAUUGAGCAUCA
B8: chr2:61705769:61705770:-_ENSG00000082898_ENST00000401558|hu_hu|motif|central (ssRNA)
RNA: GGGAGUUCUACAGUCCGACGAUCAAAUGGGCAUGAAGUAAAAUUUUUAAAAAUGCCUUAAUUUUCAACUUCAUGCAAACGGAAUAAAGAUGACCAAAACAAAAGCUUAAACAAUGGAAGGAUAUUUCACAGAAAAUUUCUUAUCAACAGAGGAUUGAGCAUCA
B9: chr1:163112212:163112213:-_ENSG00000143248_ENST00000313961|hu_hu|hu_hu_hu_mus_False|78_88 (ssRNA)
RNA: GGGAGUUCUACAGUCCGACGAUCUUUUAUUAUCAGUAAGAGUGAGUCACAUAGUACAUAAAGUAUUGGAUACAAUAAUCAGGAAACAAACACUAUUGGUCCAGAAUUUAAAACUUUAUGAGCGAAGUGCUGGCACAGGACUUACAACAGAGGAUUGAGCAUCA
B10: chr5:145543945:145543946:-_ENSG00000133706_ENST00000545646|hu_mus|FALSE|FALSE (ssRNA)
RNA: GGGAGUUCUACAGUCCGACGAUCCUGAACGGCCAGUGGUGGGAAAUAAUCAAGCCAGUGCUCUGCUUCAGAAAACUUCACUAUGUCGUCAUCAGAGAGCCCAAGGGAUUUCAUAAUGUCCCACUGGUACUUAGAAGAUCCUGCCAACAGAGGAUUGAGCAUCA
B11: chr7:141445308:141445309:+_ENSG00000106028_ENST00000265304|hu_hu|hu_hu_hu_mus_False|28_98 (ssRNA)
RNA: GGGAGUUCUACAGUCCGACGAUCUAUGAUUGUUGUUGCUUGUCGCCUCACAUUGUUUUUAUCCAUGUACUCGCCAUAGUCCACUUUCCCUUCCACAAAUAUACGAGACCCCUUUUUCACAUACUGAUAUGCCACAUCUCUGAGCAACAGAGGAUUGAGCAUCA
B12: 39165641_39167405_4275_CDS_ENSMUSG00000037475_ENSMUST00000047037|mouse|control|control (ssRNA)
RNA: GGGAGUUCUACAGUCCGACGAUCUGAAGAGUCCUUGAGAUCGAUGAGACUGUCCUUUACUGUGGAGGAAUGUGAUGGAGAAGGAUGACUAUCAAUUUUGCGGCGUUUUUGUUCCCUGUCAGGCUCCGAGAUAUCUGAUCGGGGCAACAGAGGAUUGAGCAUCA
B13: chr11:46405157:46405158:+_ENSG00000110492_ENST00000395566|hu_hu|hu_hu_hu_mus_False|28_98 (ssRNA)
RNA: GGGAGUUCUACAGUCCGACGAUCCCCUCCCCACUUUGGCUGGGGAGUGUGGGCGUGAGAGGACAGGCGUGAUUGACAGAGCUGACAGGAAGACAAAAGGCACUGGUGGGUCACAUCUUGGGCCUGUGGGAGAGGAGGGCUCCGCAACAGAGGAUUGAGCAUCA
B14: chr9:58044877:58044878:-_ENSMUSG00000051243_ENSMUST00000114144|mus_hu|FALSE|FALSE (ssRNA)
RNA: GGGAGUUCUACAGUCCGACGAUCUCCCAGAGGCUGGGAAGGGGGUGUUAGCACCAGACCCGAAAUGUCGCUGUCUUUGAAAACAACGAAAACAGGAAAAUCUGAGCGCGGAGCUGAAAGGCGCCCCAGGCACCGGGCUGGACUCAACAGAGGAUUGAGCAUCA
B15: 11472005_11472125_940_CDS_ENSG00000105520_ENST00000251473|human|control|control (ssRNA)
RNA: GGGAGUUCUACAGUCCGACGAUCCUUGCAGGGGAAGGCGCGGCGCGCGGCGGCCACGAGGCUGGGACUGCCAGCGCAGGCACCCUGGUCAGUGACAAAGCGGUCGGGACCUGGCCGAUCCGGAGAAGGUGGCAGGCAGCCCAGCAACAGAGGAUUGAGCAUCA

Whole data set: some 24,000 sequences, median “enrichment r” near 0.99, cut for the highest 2% near 3.7. Many of the other results were omitted from the sample, so the highest values are more common in it than they were.

For the experiment, the target named is T1, UNK ZnF1-3. Put plainly: nsRBNS (natural sequence RNA bind-n-seq); RBNS binding buffer (assumed for nsRBNS): 25 mM Tris pH 7.5, 150 mM KCl, 3 mM MgCl2, 0.01% Triton X-100, 500 ug/ml BSA, 20 U/ml SUPERase-In, 4 C; UNK is unkempt and MSI1 is Musashi-1; names of the RNAs are library labels; protein concentration not given here; high values mean tight binding.
B1 had a binding signal of 2.44 enrichment R.

B2 had a binding signal of 0.695 enrichment R.

Regarding B3, the binding signal is 0.716 enrichment R.

With B4, the binding signal came to 0.587 enrichment R.

The molecule B5 yielded a binding signal of 0.768 enrichment R.

In turn, B6 registered a binding signal of 0.796 enrichment R.

B7 returned a binding signal of 7.3 enrichment R.

Molecule B8 gave a binding signal of 2.43 enrichment R.

For the molecule B9, the binding signal was 1.53 enrichment R.

In the case of B10, the binding signal was 0.979 enrichment R.

With B11, the binding signal turned out to be 0.605 enrichment R.

B12 yielded a binding signal of 1.19 enrichment R.

On to B13, for which the binding signal is 2.01 enrichment R.

Turning to B14, the binding signal worked out at 1.01 enrichment R.

Molecule B15 came in with a binding signal of 0.958 enrichment R.

The values above are taken from paper PMC12136788.
